From PubChem BioAssay (NCI)
Compounds without any hit were thinned out: in the full panel of roughly 79,000, 15% have a hit. Active and inactive are the calls of the source. Rule as the data show it: active = growth inhibition above about 70%; inactive = the rest.

Legend:
[1] = NCI Yeast Anticancer Drug Screen. Data for the rad52 strain (AID 147);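 also: 0% = growth of vehicle-treated control cultures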; settings: S. cerevisiae rad52 mutant growth inhibition, stronger effect = higher value
Method in brief: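 Screen used a yeast mutant impaired in DNA repair. After compound exposure, growth was measured. Values reflect inhibition compared with vehicle-treated cells.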

[2] = NCI Yeast Anticancer Drug Screen. Data for the wt1 strain (AID 149);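 also: 0% = growth of vehicle-treated wt1 cultures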; settings: S. cerevisiae wt1 strain (SPY 50644) growth inhibition, stronger effect = higher value
Method in brief: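 wt1 strain grown with compound or vehicle; inhibition taken from the growth difference.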

[3] = NCI Yeast Anticancer Drug Screen. Data for the rad50EPP+ strain (AID 151);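 also: 0% = growth of vehicle-treated control cultures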; settings: S. cerevisiae rad50 mutant strain, stronger effect = higher value
Method in brief: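 Exposing the rad50EPP+ strain to each compound, growth was compared with vehicle-only cultures to give inhibition.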

[4] = NCI Yeast Anticancer Drug Screen. Data for the mgt1 strain (AID 153); settings: S. cerevisiae mgt1 mutant growth inhibition, stronger effect = higher value
Method in brief: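 Genetically defined yeast (mgt1) treated with compound; inhibition of growth expressed against vehicle-treated controls.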

[5] = NCI Yeast Anticancer Drug Screen. Data for the rad50 strain (AID 155);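 also: 0% = growth of vehicle-only cultures of the same strain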; settings: S. cerevisiae rad50 strain growth inhibition, stronger effect = higher value
Method in brief: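 DNA repair mutant yeast, compound exposure, growth read-out; inhibition is taken relative to vehicle.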

[6] = NCI Yeast Anticancer Drug Screen. Data for the mec2-1 strain (AID 157); settings: S. cerevisiae mec2-1 strain, stronger effect = higher value
Method in brief: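 Readout is yeast growth inhibition, normalised to vehicle-treated controls, in the mec2-1 strain exposed to compound.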

[7] = NCI Yeast Anticancer Drug Screen. Data for the rad14 strain (AID 159);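 also: 0% = growth of vehicle-treated control cultures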; settings: S. cerevisiae rad14 strain growth inhibition, stronger effect = higher value
Method in brief: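 DNA repair-defective yeast, compound-exposed; % growth inhibition derived by comparison with vehicle-treated controls.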

[8] = NCI Yeast Anticancer Drug Screen. Data for the sgs1 mgt1 strain (AID 161);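 also: 0% = growth of cultures given vehicle only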; settings: S. cerevisiae sgs1 mgt1 strain, stronger effect = higher value
Method in brief: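 Percent growth inhibition was derived by comparing compound-exposed mutant yeast with vehicle-exposed cultures. The strain carries alterations in DNA damage repair.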

[9] = NCI Yeast Anticancer Drug Screen. Data for the CLN2oe strain (AID 163);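 also: 0% = growth of vehicle-only control cultures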; settings: S. cerevisiae CLN2oe strain, stronger effect = higher value
Method in brief: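 Values reflect how much compound exposure reduced yeast growth, referenced to vehicle-exposed cells. Assay organism is a strain with a defined genetic change affecting cell-cycle control.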

[10] = NCI Yeast Anticancer Drug Screen. Data for the cln2 rad14 strain (AID 165);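 also: 0% = growth equal to vehicle treated cultures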; settings: S. cerevisiae cln2 rad14 strain, stronger effect = higher value
Method in brief: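 Relative to vehicle controls, growth inhibition of compound-treated cln2 rad14 yeast was recorded.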

[11] = NCI Yeast Anticancer Drug Screen. Data for the bub3 strain (AID 167); settings: S. cerevisiae bub3 mutant strain, stronger effect = higher value
Method in brief: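 In this screen, a yeast mutant lacking normal mitotic checkpoint function is challenged with compound. Relative growth versus vehicle gives the inhibition value.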

[12] = NCI Yeast Anticancer Drug Screen. Data for the wt2 strain (AID 169);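 also: 0% = growth of vehicle-treated yeast cultures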; settings: S. cerevisiae wt2 strain growth inhibition, stronger effect = higher value
Method in brief: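 Values express reduction in yeast growth under compound treatment, referenced to vehicle-treated cells.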

[13] = NCI Yeast Anticancer Drug Screen. Data for the mlh1 strain (AID 171);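 also: 0% = growth of vehicle-treated control cultures of the same strain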; settings: S. cerevisiae mlh1 strain growth inhibition, stronger effect = higher value
Method in brief: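 Steps: expose the defined-mutant yeast strain to compound; expose a parallel culture to vehicle; measure growth; express compound effect as inhibition relative to the vehicle culture.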

[14] = NCI Yeast Anticancer Drug Screen. Data for the sgs1 strain (AID 173);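 also: 0% = growth of vehicle-only control cultures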; settings: S. cerevisiae sgs1 mutant, stronger effect = higher value
Method in brief: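 Treat defined-mutant yeast with compound; measure growth; calculate inhibition relative to vehicle-treated cells.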

[15] = NCI Yeast Anticancer Drug Screen. Data for the mlh1 rad18 strain (AID 175); settings: S. cerevisiae mlh1 rad18 strain growth inhibition, stronger effect = higher value
Method in brief: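 Test agents were incubated with a yeast strain of defined genotype (DNA damage repair defect). Inhibition of growth was derived by comparison with vehicle-exposed cultures.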

[16] = NCI Yeast Anticancer Drug Screen. Data for the rad18 strain (AID 177); settings: S. cerevisiae rad18 mutant growth inhibition, stronger effect = higher value
Method in brief: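 A genetically defined yeast mutant impaired in DNA damage repair was treated with test compounds, then its growth was measured against cultures receiving vehicle alone.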

[17] = at 5.0 µM (retest, dose inferred, filed as 0.5)
[18] = at 50.0 µM (retest, dose inferred, filed as 5.0)

Measured: growth inhibition

Clc1c(Cl)c(Cl)c2n[nH]nc2c1Cl
inactive: [1]; at 1.2 µM -30% | [1]; at 3.7 µM -11% | [1]; at 11.0 µM -20% | [1]; at 33.0 µM -12% | [1]; at 100.0 µM 65% | [2]; at 1.2 µM -23% | [2]; at 3.7 µM -16% | [2]; at 11.0 µM -9% | [2]; at 33.0 µM 14% | [3]; at 1.2 µM -62% | [3]; at 3.7 µM -51% | [3]; at 11.0 µM -28% | [3]; at 33.0 µM 18% | [3]; at 100.0 µM 20% | [4]; at 1.2 µM -23% | [4]; at 3.7 µM -12% | [4]; at 11.0 µM -5% | [4]; at 33.0 µM 6% | [5]; at 1.2 µM -13% | [5]; at 3.7 µM -21% | [5]; at 11.0 µM -9% | [5]; at 33.0 µM 14% | [5]; at 50.0 µM 60.1% | [6]; at 1.2 µM -6% | [6]; at 3.7 µM -20% | [6]; at 11.0 µM -21% | [6]; at 33.0 µM 9% | [6]; at 50.0 µM 54.8% | [7]; at 1.2 µM -9% | [7]; at 3.7 µM -19% | [7]; at 11.0 µM -9% | [7]; at 33.0 µM 11% | [8]; [17] -17% | [9]; at 1.2 µM -7% | [9]; at 3.7 µM -10% | [9]; at 11.0 µM 1% | [9]; at 33.0 µM 21% | [10]; [17] 57% | [10]; [18] 57% | [11]; at 1.2 µM -21% | [11]; at 3.7 µM -18% | [11]; [17] -11% | [11]; at 11.0 µM -10% | [11]; at 33.0 µM 15% | [12]; at 1.2 µM -24% | [12]; at 3.7 µM -18% | [12]; at 11.0 µM -7% | [12]; at 33.0 µM -3% | [13]; at 1.2 µM -59% | [13]; at 3.7 µM -52% | [13]; at 11.0 µM -33% | [13]; at 33.0 µM 14% | [14]; at 1.2 µM -40% | [14]; at 3.7 µM -26% | [14]; at 11.0 µM -12% | [14]; at 33.0 µM 30% | [15]; at 50.0 µM 37.5% | [16]; at 1.2 µM -29% | [16]; at 3.7 µM -38% | [16]; at 11.0 µM -25% | [16]; at 33.0 µM 4% | [16]; at 100.0 µM 57%
active: [2]; at 100.0 µM 87% | [4]; at 100.0 µM 86% | [5]; [17] 100% | [5]; [18] 100% | [5]; at 100.0 µM 75% | [6]; [17] 100% | [6]; [18] 100% | [6]; at 100.0 µM 82% | [7]; at 100.0 µM 94% | [8]; [18] 78% | [9]; at 100.0 µM 76% | [11]; [18] 73% | [11]; at 100.0 µM 87% | [12]; at 100.0 µM 94% | [13]; at 100.0 µM 75% | [14]; at 100.0 µM 91% | [15]; [17] 100% | [15]; [18] 100%

c1ccc2c(c1)Cn1c-2nc2ccccc21
inactive: [1]; at 1.2 µM 1% | [1]; at 3.7 µM 1% | [1]; at 11.0 µM 8% | [2]; at 1.2 µM -27% | [2]; at 3.7 µM -21% | [2]; at 11.0 µM -28% | [2]; at 33.0 µM 5% | [3]; at 1.2 µM 2% | [3]; at 3.7 µM -4% | [3]; at 11.0 µM 8% | [3]; at 33.0 µM 62% | [4]; at 1.2 µM 15% | [4]; at 3.7 µM 3% | [4]; at 11.0 µM 30% | [5]; at 1.2 µM -9% | [5]; at 3.7 µM 1% | [5]; [17] 49% | [5]; at 11.0 µM 24% | [6]; at 1.2 µM 9% | [6]; at 3.7 µM 7% | [6]; at 11.0 µM 13% | [6]; at 33.0 µM 53% | [6]; at 50.0 µM 69.5% | [7]; at 1.2 µM -19% | [7]; at 3.7 µM -17% | [7]; at 11.0 µM -12% | [7]; at 33.0 µM 33% | [8]; [17] -27% | [9]; at 1.2 µM -18% | [9]; at 3.7 µM 0% | [9]; at 11.0 µM -23% | [9]; at 33.0 µM 18% | [10]; [17] 54% | [11]; at 1.2 µM -11% | [11]; at 3.7 µM -5% | [11]; [17] 27% | [11]; at 11.0 µM 3% | [11]; at 33.0 µM 68% | [12]; at 1.2 µM -24% | [12]; at 3.7 µM -5% | [12]; at 11.0 µM -4% | [12]; at 33.0 µM 34% | [13]; at 1.2 µM -31% | [13]; at 3.7 µM -8% | [13]; at 11.0 µM 2% | [13]; at 33.0 µM 36% | [14]; at 1.2 µM -7% | [14]; at 3.7 µM -21% | [14]; at 11.0 µM -21% | [14]; at 33.0 µM 31% | [15]; [17] 50% | [16]; at 1.2 µM -7% | [16]; at 3.7 µM -4% | [16]; at 11.0 µM -1% | [16]; at 33.0 µM 25%
active: [1]; at 33.0 µM 78% | [1]; at 100.0 µM 97% | [2]; at 100.0 µM 94% | [3]; at 100.0 µM 95% | [4]; at 33.0 µM 74% | [4]; at 100.0 µM 98% | [5]; at 33.0 µM 75% | [5]; [18] 74% | [5]; at 50.0 µM 84.3% | [5]; at 100.0 µM 96% | [6]; [17] 73% | [6]; [18] 85% | [6]; at 100.0 µM 98% | [7]; at 100.0 µM 97% | [8]; [18] 84% | [9]; at 100.0 µM 96% | [10]; [18] 87% | [11]; [18] 86% | [11]; at 100.0 µM 97% | [12]; at 100.0 µM 94% | [13]; at 100.0 µM 96% | [14]; at 100.0 µM 92% | [15]; [18] 78% | [15]; at 50.0 µM 83.4% | [16]; at 100.0 µM 95%
